SMILES strings stand for the structures. Active and inactive are the calls of the source. Unless noted, the rule behind the calls is not given here.

Experiment [1] in a line: compounds binding Alexa647 anti-His antibody – biochemical, small-molecule microarray, 635 nm fluorescence, artefact control for SMM control protein annotation, primary screen (AID 1128).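 Note: score merges feature fluorescence with signal-to-noise for each printed compound spot.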 To be noted: higher = more signal.
Experiment [2] deals with Human papillomavirus type 1a E7 protein (residues 1-88). Briefly: HPV1a E7 small-molecule binders, primary screen, biochemical, small-molecule microarray, residues 1-88, 635 nm (AID 1129). As to conditions: small-molecule microarray binding, fluorescence 635 nm; higher = more signal.
Experiment [3] addresses Focal adhesion kinase 1 (Homo sapiens) (UniProt Q05397). Briefly: PTK2 protein binding on printed compound slides – biochemical, small-molecule microarray, 635/667 nm fluorescence, BSA, DTT, primary screen (AID 1130).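 Note: composite of spot emission at 667 nm and signal to noise over triplicate slides.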 As to conditions: 635 nm fluorescence, higher = more signal.
Experiment [4] has as its system Fibrinogen (Alexa647-labelled). The experiment in a line: Alexa647-fibrinogen binding to printed small molecules – biochemical, small-molecule microarray, 635/667 nm fluorescence, artefact control for SMM control-protein annotation, profiling panel (AID 1131).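 Note: z-score merges 667 nm fluorescence with per-spot signal-to-noise over triplicate slides.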 To be noted: fibrinogen-A647 binding fluorescence, higher = more signal.
The target of experiment [5] is Follistatin (Homo sapiens) (UniProt P19883). Briefly: FST protein binding to printed compounds – biochemical, small-molecule microarray, 635/667 nm fluorescence, primary screen (AID 1132). To be noted: 635 nm fluorescence, higher = more signal.
Experiment [6] has as its target Fibroblast growth factor 2 (Homo sapiens) (UniProt P09038). Briefly: basic fibroblast growth factor binding to printed compounds – biochemical, small-molecule microarray, 635/667 nm fluorescence, primary screen (AID 1133). To be noted: FGF2, fluorescence 635/667, higher = more signal.
Experiment [7] can be described thus: JC-1 mitochondrial potential readout, lung cancer cells – cell-based, A549, JC-1 fluorescence, basal, 24 h, 100 nL, profiling panel (AID 1138).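 Note: A549 lung adenocarcinoma cells under basal conditions with no added stimulus; test concentration not given here.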 To be noted: higher = more signal.
Experiment [8] relates to Lefty1. The experiment in a line: Lefty1 protein binding to printed compounds – biochemical, small-molecule microarray, 635/667 nm fluorescence, primary screen (AID 1139). As to conditions: fluorescence 635/667, higher = more signal.
Experiment [9] deals with wheat germ agglutinin (Triticum aestivum), Alexa647-labelled. The experiment in a line: Alexa647-WGA lectin binding to printed small molecules – biochemical, small-molecule microarray, 635/667 nm fluorescence, artefact control for SMM control-protein annotation, profiling panel (AID 1140).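 Note: score merges 667 nm feature emission with signal to noise over triplicate slides.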 To be noted: WGA-A647 binding, 635 nm fluorescence, higher = more signal.
For experiment [10], the target named is Luciferin 4-monooxygenase (Photinus pyralis) (UniProt P08659). The experiment in a line: inhibition of purified Photinus pyralis luciferase – biochemical, luminescence, purified enzyme, 2006 set, primary screen (AID 1141).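 Note: cell-free assay with purified firefly luciferase at 100 ng per well in PBS; test concentration not given here.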 As to conditions: purified firefly luciferase, SteadyGlo luminescence, 30 min; higher = more signal, called active from +8 up or from −8 down.

The test system of experiment [11] is Wnt5a (protein binding on small-molecule microarray). Briefly: small molecules binding Wnt5a protein – biophysical, small-molecule microarray, 635/667 nm fluorescence, primary screen (AID 1142).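 Note: fluorescence read at 667 nm with signal to noise per printed feature.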 To be noted: 635 nm fluorescence, higher = more signal.
Experiment [12] in a line: ATP-based viability of Huh7 replicon cells – cell-based, CellTiter-Glo luminescence, basal, 48 h, cytotoxicity control for HCV replication inhibitor project, primary screen (AID 1143).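 Note: Huh7 hepatoma cells carrying a hepatitis C replication reporter with no stimulus; test concentration not given here.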 To be noted: higher = more signal, called active from +8 up or from −8 down.
Experiment [13] can be described thus: Pseudomonas biofilm growth suppression – PAO1 strain, BacTiter-Glo luminescence, LB-PBS, primary screen (AID 1144). As to conditions: P. aeruginosa PAO1 biofilm, 12 h, higher = more signal.
Experiment [14] can be described thus: basal CRE-LacZ reporter activity in PC12 – cell-based, unstimulated, primary screen (AID 1145). As to conditions: no forskolin, luminescence, 4.5 h, higher = more signal, called active from +8 up or from −8 down.
Experiment [15] is described as follows: forskolin-driven CRE-LacZ activity in PC12 – cell-based, CRE-LacZ reporter, forskolin-stimulated, primary screen (AID 1146).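 Note: PC12 cells with 6xCRE LacZ reporter stimulated by forskolin 10 µM; beta-galactosidase reporter signal reflecting CREB driven transcription.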 As to conditions: luminescence, 4.5 h, higher = more signal, called active from +8 up or from −8 down.
In experiment [16] the target is Streptavidin (Streptomyces avidinii) (UniProt P22629). Briefly: compounds binding control protein streptavidin – biophysical, small-molecule microarray, 635/667 nm fluorescence, artefact control for SMM compound annotation, primary screen (AID 1147).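 Note: signal reflects streptavidin binding to arrayed compounds as a control protein.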 As to conditions: higher = more signal.
Experiment [17] can be described thus: probe aInhba binding on compound microarray – biochemical, small-molecule microarray, 635/667 nm fluorescence, primary screen (AID 1148).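 Note: score merges 667nm spot fluorescence with signal-to-noise for antibody binding to printed compounds.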 To be noted: higher = more signal.
Experiment [18] concerns the target Torsin-1A (Homo sapiens) (UniProt O14656). Briefly: TOR1A wild-type binding on microarray – cell lysate, small-molecule microarray, lysate, 635/667 nm, primary screen (AID 1149). As to conditions: COS7 hTOR1A-WT lysate, 635 nm fluorescence, higher = more signal.
Experiment [19] shares this target. The experiment in a line: torsin A mutant lysate binding on microarrays – cell lysate, small-molecule microarray, COS7 lysate, 635/667 nm fluorescence, primary screen (AID 1150).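 Note: score pools 667 nm emission and signal to noise measuring lysate protein binding.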 To be noted: COS7 hTOR1A mutant lysate, 635 nm fluorescence, higher = more signal.
The subject of experiment [20] is Sonic hedgehog protein (Shh). Briefly: Sonic hedgehog microarray binding compounds – biochemical, small-molecule microarray, 635/667 nm fluorescence, primary screen (AID 1151).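 Note: Shh protein binding to compounds spotted on small-molecule microarray slides; score combines spot fluorescence intensity with signal-to-noise across triplicate slides.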 To be noted: 635 nm fluorescence, higher = more signal.

Fibroblast growth factor 2 (Homo sapiens), sequence (P09038 whole entry, looked up): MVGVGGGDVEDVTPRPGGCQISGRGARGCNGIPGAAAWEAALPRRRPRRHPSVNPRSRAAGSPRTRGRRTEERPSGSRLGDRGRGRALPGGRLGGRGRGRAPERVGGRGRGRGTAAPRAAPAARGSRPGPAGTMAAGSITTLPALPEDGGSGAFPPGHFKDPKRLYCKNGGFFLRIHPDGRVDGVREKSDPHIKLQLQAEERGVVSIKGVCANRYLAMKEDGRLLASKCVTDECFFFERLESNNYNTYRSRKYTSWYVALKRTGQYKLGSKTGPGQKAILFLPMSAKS
Torsin-1A (Homo sapiens), sequence (O14656 whole entry, looked up): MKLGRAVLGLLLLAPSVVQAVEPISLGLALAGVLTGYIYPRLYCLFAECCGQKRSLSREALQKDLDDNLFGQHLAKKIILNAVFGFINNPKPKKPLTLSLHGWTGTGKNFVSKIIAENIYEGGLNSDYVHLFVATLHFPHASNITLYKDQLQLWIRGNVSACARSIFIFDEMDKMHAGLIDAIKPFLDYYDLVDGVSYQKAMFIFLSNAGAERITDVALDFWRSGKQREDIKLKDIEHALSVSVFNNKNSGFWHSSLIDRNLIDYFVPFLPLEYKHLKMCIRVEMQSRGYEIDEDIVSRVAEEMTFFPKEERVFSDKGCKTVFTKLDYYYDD
Streptavidin (Streptomyces avidinii), sequence (P22629 whole entry, looked up): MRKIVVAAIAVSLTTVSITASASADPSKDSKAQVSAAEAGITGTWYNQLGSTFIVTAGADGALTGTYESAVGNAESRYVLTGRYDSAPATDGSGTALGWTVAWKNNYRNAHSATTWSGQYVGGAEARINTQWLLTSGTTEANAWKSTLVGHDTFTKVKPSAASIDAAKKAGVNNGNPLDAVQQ
Luciferin 4-monooxygenase (Photinus pyralis), sequence (P08659 whole entry, looked up): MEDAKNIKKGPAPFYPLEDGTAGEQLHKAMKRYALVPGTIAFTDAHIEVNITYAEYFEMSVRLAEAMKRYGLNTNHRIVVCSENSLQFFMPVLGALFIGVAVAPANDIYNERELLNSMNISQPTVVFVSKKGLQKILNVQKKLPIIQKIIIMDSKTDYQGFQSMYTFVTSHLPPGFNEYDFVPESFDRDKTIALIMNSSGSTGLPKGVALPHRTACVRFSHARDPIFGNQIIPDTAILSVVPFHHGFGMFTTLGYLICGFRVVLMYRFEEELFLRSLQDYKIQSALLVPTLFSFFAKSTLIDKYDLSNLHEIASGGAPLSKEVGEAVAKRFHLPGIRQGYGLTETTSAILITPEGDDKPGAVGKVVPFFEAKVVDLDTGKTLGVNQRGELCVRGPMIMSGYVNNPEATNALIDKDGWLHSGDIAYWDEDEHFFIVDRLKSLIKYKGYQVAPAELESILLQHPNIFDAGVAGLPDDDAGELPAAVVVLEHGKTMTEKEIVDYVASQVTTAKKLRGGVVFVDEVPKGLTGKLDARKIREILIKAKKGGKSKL
Focal adhesion kinase 1 (Homo sapiens), sequence (Q05397 whole entry, looked up): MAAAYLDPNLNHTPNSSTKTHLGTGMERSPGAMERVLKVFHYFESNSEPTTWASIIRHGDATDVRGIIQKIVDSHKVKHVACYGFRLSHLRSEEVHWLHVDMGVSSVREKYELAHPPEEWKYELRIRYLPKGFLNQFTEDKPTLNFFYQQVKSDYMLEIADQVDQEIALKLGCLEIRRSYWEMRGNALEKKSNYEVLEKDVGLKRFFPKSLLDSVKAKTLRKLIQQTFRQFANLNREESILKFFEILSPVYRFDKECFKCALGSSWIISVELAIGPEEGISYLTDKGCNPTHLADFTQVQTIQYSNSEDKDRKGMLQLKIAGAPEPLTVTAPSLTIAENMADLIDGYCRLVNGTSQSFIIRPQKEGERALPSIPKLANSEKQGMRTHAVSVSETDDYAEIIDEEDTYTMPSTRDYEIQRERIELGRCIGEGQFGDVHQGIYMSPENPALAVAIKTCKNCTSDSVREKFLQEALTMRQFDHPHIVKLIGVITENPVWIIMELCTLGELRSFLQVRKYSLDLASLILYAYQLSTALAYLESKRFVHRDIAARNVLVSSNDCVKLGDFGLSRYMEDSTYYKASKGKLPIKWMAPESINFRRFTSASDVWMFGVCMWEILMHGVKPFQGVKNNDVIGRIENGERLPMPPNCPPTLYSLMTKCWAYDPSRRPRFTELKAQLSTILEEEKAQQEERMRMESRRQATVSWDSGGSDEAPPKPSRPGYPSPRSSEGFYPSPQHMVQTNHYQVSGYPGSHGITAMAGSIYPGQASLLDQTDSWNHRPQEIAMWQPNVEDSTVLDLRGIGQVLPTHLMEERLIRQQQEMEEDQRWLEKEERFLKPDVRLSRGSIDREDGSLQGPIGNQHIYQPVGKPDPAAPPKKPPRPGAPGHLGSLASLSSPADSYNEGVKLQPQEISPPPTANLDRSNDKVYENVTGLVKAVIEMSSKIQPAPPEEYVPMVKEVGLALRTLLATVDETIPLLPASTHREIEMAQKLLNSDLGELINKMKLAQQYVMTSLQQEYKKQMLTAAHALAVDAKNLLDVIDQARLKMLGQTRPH
Follistatin (Homo sapiens), sequence (P19883 whole entry, looked up): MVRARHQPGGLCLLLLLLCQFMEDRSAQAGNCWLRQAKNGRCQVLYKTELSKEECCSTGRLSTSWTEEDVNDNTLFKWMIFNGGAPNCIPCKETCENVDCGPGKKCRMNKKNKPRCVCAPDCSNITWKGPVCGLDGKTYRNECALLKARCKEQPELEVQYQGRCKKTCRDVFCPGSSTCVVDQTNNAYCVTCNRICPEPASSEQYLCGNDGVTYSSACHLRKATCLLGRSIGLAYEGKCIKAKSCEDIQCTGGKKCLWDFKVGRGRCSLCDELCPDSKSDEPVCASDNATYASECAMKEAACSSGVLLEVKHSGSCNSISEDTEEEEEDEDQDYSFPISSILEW

`O=C1OC[C@@H](c2ccccc2)N2CC(/C=C/c3ccccc3)=CC12` (stereo not given in full): the composite z-score was -0.206 in [1]; 0.725 in experiment [2]; -0.542 in experiment [3]; -0.593 in [4]; -1.29 in experiment [5]; -1.45 in experiment [6]. Moreover, the composite z-score in experiment [8] was -1.58; in [9] it was -0.408; in experiment [11], -0.82; in experiment [16], -0.274; in [17] it was -0.239; in experiment [18], -0.872. Further, the composite z-score in experiment [19] is -1.31; in experiment [20] it was -1.05. The z-score in experiment [7] is 0.0121; in experiment [10], 0.0761 (inactive); in [12], -2.59 (inactive); in [13], 0.476 (inactive); in experiment [14] it was 0.945 (inactive); in experiment [15] it was -1.57 (inactive).

With `COc1ccc(NC(=O)O[C@H]2[C@H](OC(=O)Nc3ccc4c(c3)OCO4)[C@@H](OC(=O)Nc3ccc4c(c3)OCO4)[C@@H](OC)O[C@@H]2CO)cc1`, the composite z-score in [1] turned out to be 1.34; in experiment [2], 1.25; in [3] it was 0.316; in [4], 0.922; in experiment [5], 1.16; in [6], 0.802. Also, the composite z-score came to 0.598 in experiment [8]; 0.943 in [9]; 0.201 in experiment [11]; 1.38 in experiment [16]; 0.277 in experiment [17]; 0.812 in experiment [18]. Besides, the composite z-score in experiment [19] and in experiment [20] was 1.27 throughout. For the same compound, the z-score in [7] was -0.669; in [10], -4.27 (inactive); in experiment [12], -3.73 (inactive); in experiment [13], -0.488 (inactive); in experiment [14] it was 1.85 (inactive); in experiment [15], -0.559 (inactive).

Consider `Cc1ccc(F)cc1S(=O)(=O)N[C@@H]1CCN(Cc2ccc(OC(C)C)cc2)C1`, for which the composite z-score in experiment [1] is 0.111; in experiment [2], -1.37; in experiment [3] it was -0.425; in [4], -0.907; in experiment [5] it was -0.235; in [6] it was 0.47. Also, the composite z-score is -0.177 in [8]; -1.28 in experiment [9]; -0.0943 in experiment [11]; -0.293 in experiment [16]; -0.341 in experiment [17]; 0.277 in experiment [18]. The composite z-score in [19] was 0.719; in experiment [20] it was -0.0003. Moreover, the z-score in [7] is 1.14; in [10], 0.0358 (inactive); in experiment [12], -3.86 (inactive); in experiment [13], 0.816 (inactive); in experiment [14] it was 1.76 (inactive); in [15], 0.524 (inactive).

In the case of `C=C(/C(=C/C[C@@H](OC(=O)c1ccncc1)c1ccccc1OCCO)c1cc(C(=O)OC)ccc1OC)C(C)C`, the composite z-score in [1] was 0.0652; in experiment [2], 1.2; in experiment [3] it was 0.378; in [4], -0.325; in [5] it was 0.64; in [6] it was 0.806. The composite z-score in [8] came to 0.782; in [9], 0.986; in [11], 0.449; in experiment [16], 0.187; in experiment [17], 0.0498; in experiment [18], 0.438. The composite z-score in [19] stood at 1.29; in experiment [20], 0.698. In addition, the z-score was 3.35 in [7]; -1.47 (inactive) in experiment [10]; -2.43 (inactive) in [12]; 0.128 (inactive) in experiment [13]; 22.5 (active) in experiment [14]; -0.267 (inactive) in [15].

Turning to `[N-]=[N+]=NCc1ccccc1C[C@@]1(C(=O)NCCN2CCOCC2)N=C(c2ccc(OCCCO)cc2)O[C@@H]1c1ccccc1N=[N+]=[N-]`, the composite z-score in experiment [1] was 1.4; in experiment [2] it was 1.19; in [3], 1.05; in [4], 0.957; in [5], 0.423; in experiment [6] it was -0.498. Also, the composite z-score in experiment [8] is -0.165; in [9], 0.963; in experiment [11], 0.512; in experiment [16] it was 0.408; in experiment [17], 0.0906; in experiment [18], 0.5. Besides, the composite z-score was 1.73 in [19] and -0.492 in experiment [20]. Further, the z-score in experiment [7] was -0.183; in experiment [10], -5.91 (inactive); in experiment [12], -5.21 (inactive); in [13], -0.503 (inactive); in experiment [14], 0.69 (inactive); in experiment [15], -1.46 (inactive).

Consider `CC=CC(O)C1C=CC2C(=O)N(c3ccccc3)C(=O)C2N1Nc1ccc([N+](=O)[O-])cc1` (stereo not given), for which the composite z-score is 1.58 in experiment [1]; 0.644 in [2]; 0.427 in [3]; 0.752 in [4]; 0.495 in experiment [5]; 0.194 in [6]. In addition, the composite z-score in experiment [8] is 0.112; in [9], 0.645; in experiment [11], -0.0454; in [16], 0.395; in [17], -0.162; in experiment [18] it was 0.463. The composite z-score in [19] is -0.213; in [20] it was 0.224. In addition, the z-score is -0.645 in experiment [7]; 1.28 (inactive) in [10]; 0.612 (inactive) in experiment [12]; 0.698 (inactive) in experiment [13]; -0.415 (inactive) in experiment [14]; 0.0268 (inactive) in experiment [15].

For `COc1ccc(C(O)C2C=CC3C(=O)N(C)C(=O)C3N2N2CCCCC2)cc1` (stereo not given), the composite z-score in experiment [1] is 2.56; in experiment [2], 1.23; in experiment [3] it was 0.656; in experiment [4] it was 0.96; in experiment [5] it was 0.299; in experiment [6], -0.19. In addition, the composite z-score in experiment [8] is -0.523; in experiment [9], 1.29; in [11] it was 0.345; in experiment [16] it was 1.54; in experiment [17] it was 0.158; in [18] it was 0.718. Moreover, the composite z-score in [19] is 0.849; in [20] it was -0.381. Further, the z-score in experiment [7] is 0.406; in experiment [10] it was -1.08 (inactive); in experiment [12], 0.758 (inactive); in experiment [13], -0.3 (inactive); in experiment [14], 0.639 (inactive); in experiment [15] it was 0.104 (inactive).

As to `Cc1ccc(S[C@]2(C(=O)NCc3ccccc3)CC(=O)N(C(C)C)[C@@H]2c2ccc(CO)cc2I)cc1`, the composite z-score in experiment [1] is 0.257; in experiment [2], -0.0754; in experiment [3], -0.19; in experiment [4] it was -0.956; in experiment [5], -0.289; in experiment [6] it was -1.04. The composite z-score in experiment [8] is -1.17; in experiment [9], -0.0961; in experiment [11] it was 0.292; in experiment [16], -0.505; in experiment [17] it was 0.0028; in experiment [18], -0.0397. Further, the results for the composite z-score in experiment [19] and in [20] were -0.609 and -1.37, respectively. The z-score was -0.224 in experiment [7]; 0.667 (inactive) in [10]; -1.11 (inactive) in experiment [12]; 0.201 (inactive) in experiment [13]; 0.208 (inactive) in [14]; 1.95 (inactive) in [15].

In the case of `C=C(C(=O)CC[C@H](OC(C)=O)c1cccc(OCCO)c1)C(C)C`, the composite z-score in [1] was -0.734; in experiment [2], -1.35; in experiment [3], -0.311; in experiment [4], -0.0681; in experiment [5], -0.791; in [6], -0.883. Also, the composite z-score is -0.638 in experiment [8]; 0.335 in experiment [9]; -0.161 in experiment [11]; -0.608 in [16]; -0.0719 in experiment [17]; -0.34 in experiment [18]. For the same compound, the figures for the composite z-score in experiment [19] and in experiment [20] were -0.241 and 0.144, respectively. Besides, the z-score is -0.6 in [7]; -0.0654 (inactive) in [10]; -3.05 (inactive) in experiment [12]; -0.0576 (inactive) in experiment [13]; 0.798 (inactive) in [14]; 1.04 (inactive) in experiment [15].

The values above are taken from PubChem BioAssay.
